An excerpt weighted towards active compounds, which were near 7.9% of everything screened.
HCMV inh: inhibitors of human cytomegalovirus; HFF cells, HCMV-luciferase reporter, 72 h; hits give low values; activity change, negative = inhibition, % at 57.5 µM; 410,000 tested, 4.5% active; AID 1259415; in the data active = activity change below about -60%; inconclusive = no clear call, values can overlap the other calls; inactive = above about -39%
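Screen run at 2 compound doses on HFFs infected with reporter HCMV, MOI 1 PFU/cell. Luciferase activity from cell lysates at 72 h post infection gave inhibition relative to buffer-only and Salinomycin wells.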
Marburg entry inh: inhibitors of Marburg virus binding or cell entry. Marburg virus pseudotyped entry inhibition, cell reporter. 300,000 tested, 1.8% active. Potency, µM (doses to about 37.8 µM), for the others: top-dose activity change, negative = inhibition, actives largely listed as inhibitors; calls by dose curve; tested in HEK293 cells; note: potency is the fitted concentration of half-maximal effect
Lassa entry inh: inhibitors of Lassa virus binding or cell entry | 300,000 tested, 1.2% active | Potency, µM (highest dose often 37.9 µM), without a hit: at the highest dose activity change, negative = inhibition, hits mostly inhibitors | Lassa virus pseudotype entry inhibition, cell reporter; calls by dose curve; tested in HEK293 cells; note: potency is the fitted concentration of half-maximal effect; nearly all actives have a fitted effect of over 50% in size
FMDV inh: blocks foot and mouth disease virus; FMDV antiviral cell-based qHTS; Potency, µM (doses to about 57.9 µM), for inactives: at the highest dose activity change, negative = inhibition, most hits filed as inhibitors; 410,000 tested, 1.2% active; AID 1159524; calls by dose curve; tested in HEK293T cells; note: read-out not given here; potency is the fitted concentration of half-maximal effect; nearly all actives have a fitted effect of over 45% in size
HCV inhibitor: HCV inhibition. Huh7.5.1 HCVcc-Cre infection, luciferase reporter, 44 h. AID 651820. 340,000 tested, 3.4% active. Potency, µM (titrated, usually from 41.8 µM), for inactives: top-dose activity change, negative = inhibition, most hits filed as inhibitors; active = well fitted inhibition curve with a large enough effect; inconclusive = small, poorly fitted or top-dose-only effect, or another doubt; inactive = no such curve, though single readings can be large or run the other way; note: potency is the fitted concentration of half-maximal effect
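Infectious HCVcc-Cre (~0.5 moi) was added to cells just after compound, with cells seeded 4 h earlier at 1,000 per well. Luciferase activity after 44 h culture reported infection; substrate was incubated 15 min at room temperature before reading.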
An asterisk follows results filed as active; ? = inconclusive; · = not tested or not shown; [ ] = another dose, or the depositor's remark. % is set by controls: 0 for no effect and ±100 for the full control effect.

SMILES	HCMV inh	Marburg entry inh	Lassa entry inh	FMDV inh	HCV inhibitor
CCc1ccc(NC(=O)c2ccc(F)c(S(=O)(=O)NC3CCCCCC3)c2)cc1	-79*	·	?	6%	·
COc1ccc(-c2noc(CCC(=O)NCCCN3CCN(c4ccc(F)cc4)CC3)n2)cc1	-64*	·	·	?	22µM*
COc1ccc(NC(=O)c2sc(SCc3ccccc3)nc2N)cc1	6	-2%	?	-7%	14%
COc1ccc(-c2cn3nc(N4CCCC(C(=O)NCc5ccccc5C)C4)sc3n2)cc1 (stereo not given)	0	·	-1%[46.1 µM]	-3%	·
CCCCOc1ccc(CNC(=O)C2CCN(c3nnc(-n4cccc4CNc4ccc(C)cc4)s3)CC2)cc1	6	-2%[46.1 µM]	·	-12%	·
CCC(O)CNC(=O)c1cnn(-c2ncc3c(n2)-c2ccc(OC)cc2CC3)c1C1CC1 (stereo not given)	·	·	·	41%	·
Cc1ccc2ccc(C(Nc3ccccc3)c3ccc(C(C)C)cc3)c(O)c2n1 (stereo not given)	-17	·	·	16%	·
O=C(Cc1ccc(Cl)cc1)NC1CC(=O)N(c2ccc3c(c2)OCCO3)C1 (stereo not given)	21	·	0%[46.1 µM]	3%	·
COC(=O)c1ccccc1NC(=O)CCCn1nc(C)c2sc3ccccc3c2c1=O	29	?	10%[46.1 µM]	-23%	·
CCCCn1c(N)c(N(CC)C(=O)c2cccc(OC)c2)c(=O)[nH]c1=O	-72*	4%[46.1 µM]	24%[46.1 µM]	-8%	5%
CCN(CC)C(=O)C1c2ccccc2Oc2ccccc21	-29	?	13%[46.1 µM]	-18%	?
O=C(C1CC1)N1CCc2cc(S(=O)(=O)N3CCCc4ccccc43)ccc21	-68*	-8%[46.1 µM]	?	0%	-6%
CC(C)(C)OC(=O)N1CCCC(C(=O)Nc2cccc(C(=O)NCCCCc3ccccc3)c2)C1 (stereo not given)	21	?	·	?	-18%[8.37 µM]
C=CCCCN1C=C(C(=O)OCC)C(c2ccccc2)NC1=O (stereo not given)	·	-11%[14.2 µM]	·	·	·
COC(=O)C1=C(C)NC(C)=C(C(=O)OCCN2CCN(C(c3ccccc3)c3ccccc3)CC2)C1c1cccc([N+](=O)[O-])c1 (stereo not given)	-64*	·	·	·	·
CN=C1SC(CC(=O)Nc2sc(C)c(C)c2C(=O)OC)C(=O)N1C (stereo not given)	-12	-25%	-21%	·	?
CCCCCN1N=C(C)CC1=O	-36	-13%[46.1 µM]	2µM*	1%	-5%
C=CCN1CCC23c4c5ccc(O)c4OC2/C(=N/N=C2\CCC4(O)C6Cc7ccc(O)c8c7C4(CCN6CC=C)C2O8)CCC3(O)C1C5 (stereo not given)	·	·	·	21%	·
CCOc1ccc(C(=O)O/N=C(\N)c2ccccn2)cc1OCC	42	·	·	26%	13µM*
O=C1CN(C(=O)/C=C/c2cccc(Cl)c2)c2ccccc2N1	-22	?	?	-11%	14µM*
COc1ccccc1/C=N/NC(=O)CSc1cc(C)nc2ccccc12	-82*	?	?	-27%	-28%
O=[N+]([O-])c1ccc(O)c(NC(=S)Nc2ccccc2)c1	-89*	16%	2%	43%	-10%
Cc1cccc(OCC(=O)NCC(C)(C)N2CCOCC2)c1	4	·	·	-4%	4%
COc1ccc(O)c(C(=O)N2CCC3(CC2)c2ccccc2[C@@H](NC(=O)c2ccccn2)[C@@H]3OC)c1	·	·	·	21%	·
COc1ccc(-c2c[n+]3c(n2-c2ccc(C)cc2)CCCCC3)cc1	-97*	7.1µM*	5µM*	?	?
SMILES	HCMV inh	Marburg entry inh	Lassa entry inh	FMDV inh	HCV inhibitor
COc1cc(CNC(=O)c2cnn(-c3ncc4c(n3)-c3ccccc3CC4)c2C)cc(OC)c1OC	·	·	·	25%	·
COc1ccc(NC(=O)C2(C)Cc3c(-c4cccc(NC(C)=O)c4)ccnc3O2)cn1 (stereo not given)	-72*	·	·	-16%	·
Cc1cccc(Nc2nc(-c3ccncc3)cs2)c1	37	·	·	5%	?
CCc1ccccc1N(CC)C(=O)CCc1nc(-c2ccc(C)cc2)no1	-30	?	10µM*	-9%	?
O=C1C2=C(Nc3ccccc3SC2c2c(F)cccc2Cl)c2ccccc21 (stereo not given)	19	-6%[46.1 µM]	2%[46.1 µM]	-3%	·
CCN(c1ccccc1)S(=O)(=O)c1ccc(Cl)c(NC(=O)CN(C)Cc2cccc(F)c2)c1	?	?	?	-20%	8.9µM*
COc1ccccc1N(CC(=O)NC1CCCC1)S(=O)(=O)c1ccc(C)cc1	-17	-10%	?	3%	-9%
COc1ccc(C2=Nc3ccccc3NC(c3cccs3)=N2)cc1	-30	20µM*	8%[46.1 µM]	-2%	·
Cc1ccc(OCC(=O)Nc2ccc3c(c2)nc(CCN2CCN(C)CC2)n3C)cc1	-22	·	·	-5%	-17%
CCNc1ncc2nc(-c3ccccc3)c(=O)n(Cc3cccc(OC)c3)c2n1	·	·	·	-7%	·
CC1(C)Cc2ccccc2C(NNC(=O)c2cccnc2)=N1	-92*	2%	4%	-18%	21%
C=CCOCCC=C1c2ccccc2[C@@H](OC)[C@@H]1C	·	-8%[14.2 µM]	·	·	·
CC(=O)c1ccc(N2CCN(S(=O)(=O)c3ccc4c(c3)CC(C)N4C(C)=O)CC2)cc1 (stereo not given)	-28	?	?	?	6.3µM*
O=C(OCC1CCCO1)c1ccc2c(c1)N(Cc1ccccc1)C(=O)c1ccccc1S2(=O)=O (stereo not given)	5	·	6%[46.1 µM]	-1%	·
Cc1cccc(CN2C[C@H](Sc3ccccn3)C[C@H]2C(=O)Nc2ccc3sc(C)nc3c2)c1	·	·	·	-8%	·
CC(=O)C(=Nc1ccc(Cl)cc1Cl)NNc1cccc(Cl)c1	-16	?	10µM*	24%	10µM*
Cc1cccc(C)c1NC(=S)N=Nc1c(O)n(C)c2ccc(S(=O)(=O)N3CCOCC3)cc12	-29	-10%	1%	-10%	?
CCOc1ccc(C(C)NC(=S)NCc2ccc(Cl)cc2)cc1 (stereo not given)	-74*	·	·	3%	?
CNC1C(O)[C@@H]2OC(O[C@@H]3C(O)C(O)C(N)C[C@H]3N)C(N)C[C@H]2O[C@H]1O[C@@H]1OC(CO)C(N)C(O)C1O (stereo not given in full)	·	·	·	-11%	·
O=C1N=C2C=CC(Cl)=CC2C(c2ccccc2)=N1 (stereo not given)	·	9%	·	·	·
CC(=O)Nc1ccc(NC(=O)C(C)c2cccc(C(=O)c3ccccc3)c2)cc1 (stereo not given)	-4	1%	-18%	-18%	-7%
CCOC(=O)c1c(C)[nH]c(C(=O)N/N=C/c2ccc(Br)cc2)c1C	-77*	2.8µM*	?	-19%	?
Cc1cc(C)c2c(c1)/C(=C/C(=O)c1ccc(Br)s1)C(=O)N2	-103*	?	?	?	11µM*
N/C(=N\OC(=O)c1ccc(Cl)cc1)c1ccccn1	53	?	?	-79%	?
CC(C)CCNC(=O)CCn1c(=O)c2cccn2c2cccnc21	-60*	·	18%[46.1 µM]	-1%	·
O=c1c2ccccc2nc(-c2ccc(Cl)c(Cl)c2)n1O	-63*	13%[46.1 µM]	?	-23%	-4%
CCN1CCN(c2nc(Nc3cccc(OC)c3)nc(N)c2[N+](=O)[O-])CC1	82	·	·	-28%	?
O=C(Nc1ccc(N2CCCCC2)cc1)c1ccccc1	40	?	7.3µM*	·	?
COc1ccc(NC(=O)C2Cc3c(-c4cccc(C(N)=O)c4)ccnc3O2)cc1OC (stereo not given)	50	·	·	-14%	·
Cc1ccsc1C1Cc2c(C(=O)NCc3cccnc3)c(=O)cc(C)n2-c2ccccc2S1 (stereo not given)	·	·	·	-8%	·

Screening data: PubChem BioAssay, National Center for Advancing Translational Sciences (NCATS)
